# From PubChem BioAssay AID504727 (Broad Institute, 2011)
# Activity calls are given as the source filed them.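 How the source made its calls: active means fitted half-maximal concentration AC50 at or below ten times the highest valid tested dose, with signal falling as DNA is displaced (actives reach about 34 µM in these data); inconclusive means flat fit at moderate signal loss, or poor fit quality; inactive means the rest, including signal rising instead of falling.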
# Test: DNA intercalators displacing acridine orange, dose response, artefact control for KSHV LANA DNA-binding inhibitor project, biochemical, fluorescence polarization, cherry-picked samples, set 2 (AID 504727)
# Settings: AC50: Acridine orange-DNA displacement; series mostly up to 35 µM
row,SMILES,AC50
1,CC(C)c1ccc(CNc2ccc([N+](=O)[O-])cn2)cc1,inactive
2,Clc1ccc(-c2nnc3sc(-c4ccc(Br)o4)nn23)cc1,inactive
3,CC1=NN(c2cccc(C(=O)O)c2)C(=O)/C1=C\C=C\c1ccco1,inactive
4,CSc1n[nH]c(=O)n1-c1cccc(Cl)c1,inactive
5,CCOC(=O)C1=C(O)/C(=C/c2cc(C)n(-c3ccccc3)c2C)N=C1C,inactive
6,Cc1nc2c(=O)[nH]c(=S)[nH]c2[nH]c1=O,inactive
7,Nc1ccc2c3c(cccc13)C(=O)N(c1ccccc1)C2=O,3910 nM (active)
8,Cn1c(Cl)c(C(=O)Nc2ccc(Cl)cc2)c2ccccc21,inactive
9,CCN(CC)c1ccc2cc(S(=O)(=O)c3ccc(Cl)cc3)c(=O)oc2c1,6870 nM (active)
10,O=C(CCn1c(=S)oc2ccccc21)N1CCN(c2ccc(F)cc2)CC1,inactive
11,CCN(C(=O)COC(=O)c1nc2nc(C)cc(C)n2n1)C1CCCCC1,inactive
12,Oc1ccccc1C=Nc1ccccc1-c1nc2ccccc2[nH]1,inactive
13,O=C(c1ccc2c(c1)CCN2S(=O)(=O)c1ccccc1)N1CCN(c2ccc(F)cc2)CC1,inactive
14,CCCOc1ccc(C=Nc2ccc(OC)c(S(=O)(=O)N3CCOCC3)c2)c(O)c1,inactive
15,COc1ccc2noc3c2c1C(=O)c1ccccc1-3,241 nM (active)
16,CN(C)CCCNC(=O)c1ccccc1Oc1ccccc1,inactive
17,O=C(CCN1C(=O)/C(=C\c2ccco2)SC1=S)Nc1ccc(C(=O)O)c(O)c1,inactive
18,O=C(Nc1cc(Cl)ccc1-n1cncn1)c1cccs1,inactive
19,COc1ccc(NC(=O)COC(=O)c2c(-c3ccccc3)noc2C)cc1,inactive

row,SMILES,AC50
1,Oc1[nH]c2ccccc2c1N=Nc1ccccc1F,inactive
2,CCCc1nc(SC)[nH]c(=O)c1C,inactive
3,O=C(CC1CCCC1)N1CCN(S(=O)(=O)c2ccccc2)CC1,inactive
4,O=c1[nH]nc(CSCc2ccccc2Cl)[nH]1,inactive
5,CC[C@@]1(O)C(=O)OCc2c1cc1n(c2=O)Cc2cc3c(CN(C)C)c(O)ccc3nc2-1,3800 nM (active)
6,COc1ccc(C(=O)c2ccsc2N)cc1,inactive
7,Cc1ccccc1NC(=S)NC(C)CCc1ccccc1 (stereo not drawn),inactive
8,COc1ccccc1CNC(=O)CCS(=O)(=O)c1cccs1,inactive
9,O=C(CN1C(=O)NC2(CCCC2)C1=O)Nc1ccccc1-c1ccccc1,inactive
10,O=C(N/N=C/c1ccc(N2CCOCC2)cc1)c1ccccn1,inactive
11,Oc1ccc2ccc3cccc[n+]3c2c1,1420 nM (active)
12,Cn1c(=O)c(NCCc2ccccc2)c2c3c(cccc31)C(=O)c1ccccc1-2,1140 nM (active)
13,Cc1nnc(NC(=O)CN2C(=O)NC3(CCCC3)C2=O)s1,inactive
14,S=c1[nH]nc([C@@H]2C[C@H]2c2ccccc2)n1-c1ccccc1Cl,inactive
15,Cc1cc(N)ccc1N=Nc1c(C)n(C)n(-c2ccccc2)c1=O,inactive
16,O=C(O)c1cccc(-n2cccc2/C=C2/NC(=O)N(c3ccc(Cl)cc3)C2=O)c1,inactive
17,COc1ccc(C2(CNC(=O)CCC(=O)O)CCCC2)cc1OC,inactive
18,CC(Sc1ncccn1)C(=O)NNC(=O)c1cccc(Cl)c1 (stereo not drawn),inactive
19,COc1ccc(CCNC(=O)CNC(=O)Cn2ccc3ccccc3c2=O)cc1OC,inactive
